We go through 96 compounds from PubChem BioAssay AID738 (SRMLSC, 2007).

Screen size: about 98,000 compounds; about 4,900 (5%) were called active. For the sample, actives were picked, then their nearest neighbours and some compounds at random. Values without a mark were called inactive. Cut-off read from the data, not from the text of the source: active = inhibition above about 30%; inactive = the rest.

This assay in a line: yeast control strain growth suppression – counter-screen for post-Golgi transport modulator project, primary screen (AID 738). The following applies: efflux-deficient yeast background strain, growth absorbance A615, 16 h; at 10 µM; hits give high values.
A word on the inhibition: it is the relative decrease from the control value, in per cent. Take `Cc1cccc(NC(=O)CN2CCCN(S(=O)(=O)c3ccc(Br)s3)CC2)c1`: the inhibition was 41.2% (active).
The same measure for `CC(Oc1ccc(-c2ccccc2)c(F)c1)c1ccn(S(=O)(=O)c2cccc3ccccc23)n1` (stereo unspecified): 7.08%; for `CCOC(=O)C1=C(C)NC(C)=C(C(=O)OCC)C1c1ccccn1`: -6.97%; for `CCOC(=O)Cc1csc(NC(NC(=O)OCC)(C(F)(F)F)C(F)(F)F)n1`: -12.3%.
The same measure for `CCC(C)(C)n1nnnc1C(c1ccccc1OC)N1CCSCC1` (stereo unspecified): 17.9%; for `Cc1nnc(NC(=O)Cn2c(=O)sc3ccccc32)s1`: -3.03%.
Then `Cc1cc(C)n2nc(C(=O)NC(C)(C)C)nc2n1`, with 4.47%.
For the compound `Cc1ccc(-c2noc(CSc3nnc(-c4cccs4)n3C)n2)cc1`, the inhibition is 5.22%.
Then `CCCCCn1c(SCCC(C)C)nc2c1c(=O)[nH]c(=O)n2C`, with 35.5% (active); and `CN1CCN(c2ccc([N+](=O)[O-])c(Sc3nc4ccccc4[nH]3)c2)CC1`, with 7.22%; and `CC(=O)c1cnc(SCCN2C(=O)c3ccccc3C2=O)nc1C`, with -2.62%.
The same measure for `N/C(=N\OC(=O)c1cc(-c2ccccc2)nc2ccccc12)c1ccncc1`: 13.9%; for `CCN1CCC(=NNC(=O)c2ccc(C)c([N+](=O)[O-])c2)CC1`: 3.82%.
Then `c1ccc(CSc2nnc(-c3ccco3)n2Cc2ccccc2)cc1`, with 38.6% (active).
For the compound `CC1CCN(c2nc3c(c(=O)[nH]c(=O)n3C)n2CCCc2ccccc2)CC1`, the inhibition is 30.6% (active).
Then `Cc1nn(C)c(Oc2ccc(Cl)cc2)c1C=O`, with 2.69%.
Consider `CNC(=S)NNC(=O)c1sccc1OCc1ccccc1`, for which the inhibition is 26.7%.
The same measure for `O=C(NC(Nc1nc2ccc([N+](=O)[O-])cc2s1)(C(F)(F)F)C(F)(F)F)c1ccccc1`: 89.5% (active); for `N#CC1=C(N)N(c2ccc(F)cc2)C(=O)C1`: 1.63%; for `CCOc1cc2[nH]c(=O)n(CCC(=O)NCc3ccc(OC)cc3)c(=O)c2cc1OCC`: -0.15%.
Then `O=C(Nc1ccccc1)OCc1cn(-c2ccc(Cl)cc2)nn1`, with 17.4%; and `COc1cc(/C=C(/NC(=O)c2ccccc2)C(=O)Nc2cccc(O)c2)c([N+](=O)[O-])cc1OC`, with 15.7%; and `Cc1ccc(-c2nn(C(C)(C)C)c3ncnc(N)c23)cc1`, with 52.1% (active).
Then `CN(C(=O)CC(NC(=O)c1ccccc1)(c1ccccc1)c1ccccc1)c1ccccc1`, with 25.4%; and `O=C(CSc1nc2ncccc2[nH]1)Nc1ccc2c(c1)OCCO2`, with 0.61%; and `C#CCSc1nnc(-c2sc3ccccc3c2Cl)o1`, with 0.45%.
Turning to `CCOc1cc(-c2cc(-c3ccc(OC)cc3)nc(N)c2C#N)ccc1O`, the inhibition was -2.55%.
As for `N/C(=N\OC(=O)Nc1ccc(Cl)c(Cl)c1)c1ncc(C(F)(F)F)cc1Cl`, the inhibition was 13.3%.
Then `CCCOc1ccc(C2c3c(oc4cc(C)c(C)cc4c3=O)C(=O)N2CCCN2CCOCC2)cc1` (stereo unspecified), with 42.7% (active).
As for `N=c1oc2ccccc2cc1C(=O)N/N=C/c1ccccc1`, the inhibition is -3.5%.
On to `CCC(C)NC(=O)c1c(N)n(/N=C/c2cccs2)c2nc3ccccc3nc12` (stereo unspecified), for which the inhibition is -2.86%.
The same measure for `COc1cc(Cl)c(S(=O)(=O)N2CCN(Cc3ccc4c(c3)OCO4)CC2)cc1Cl`: 60.2% (active); for `COc1ccc2c(c1)CCc1c(C(=O)N3CCCC3)noc1-2`: -1.03%; for `CC1(C)CC(=O)C(C=NCCN2CCN(C(=S)Nc3cccc(Cl)c3)CC2)=C(O)C1`: 1.4%.
The same measure for `CCOc1cccc(C(=O)Nc2cnn(Cc3ccccc3)c2)c1`: -4.4%; for `O=c1c2ccccc2nc2n1C(CSc1ccc(F)cc1)CN2` (stereo unspecified): 8.1%.
The same measure for `COC(=O)c1ccc(C(=O)OC)c(NC(=S)N2CCCCC2)c1`: 5.49%.
Take `Cc1oc(-c2ccccc2F)nc1CS(=O)(=O)CC(=O)NCCCN(C)C1CCCCC1`: the inhibition was 13.5%.
The same measure for `CCOc1ccc2[nH]c(=O)c(CN(Cc3nnnn3Cc3ccccc3)CC3CCCO3)cc2c1` (stereo unspecified): 0.14%.
On to `O=C(COc1ccc(Cl)cc1)N1CCN(c2cccc(C(F)(F)F)c2)CC1`, for which the inhibition is 27.6%.
Then `C=C(C)COc1ccc(-c2n[nH]c(C)c2-c2ccccc2OC)c(O)c1`, with 7.96%; and `COc1ccc(-c2csc(N3CCN(Cc4ccc5c(c4)OCO5)CC3)n2)cc1`, with -2.01%.
As for `COc1cc(Cl)c(C)cc1NC(=O)CSc1nnc(-c2ccco2)n1CC(C)C`, the inhibition is 34% (active).
In the case of `CC1(C)CCCC2=C1CC1C(=O)N(c3ccccc3)C(=O)C1C2` (stereo unspecified), the inhibition is 18.5%.
The same measure for `O=S(=O)(/N=C(/Nc1ccccn1)c1ccccc1)c1ccc(Cl)cc1`: 1.53%; for `COc1ccc(N2CCN(Cc3cc(=O)oc4ccc5ccccc5c34)CC2)cc1`: 31% (active).
In the case of `CCOC(=O)C1=C(CN2CCc3ccccc32)NC(=O)NC1c1ccc(Cl)cc1` (stereo unspecified), the inhibition is 40.8% (active).
The same measure for `COC(=O)CN(C(=S)Nc1ccc(Cl)cc1)C1CC(=O)N(c2ccc(OC)cc2)C1=O` (stereo unspecified): 7.41%; for `O=C1CC(c2ccccc2)C(=O)N1c1cccc(O)c1` (stereo unspecified): 47.5% (active).
Then `Cc1ccc(OCC(=O)N/N=C/c2ccncc2)cc1`, with 7.69%; and `CCCNC(=O)c1c(N)n(-c2ccc(S(N)(=O)=O)cc2)c2nc3ccccc3nc12`, with -2.52%.
Then `O=C(/C=C/c1ccco1)Nc1cccc(-c2nc3ccccc3[nH]2)c1`, with 14.9%.
`CCOc1c(Cl)cc(/C=N/O)cc1OC`: the inhibition was -0.28%.
In the case of `N=c1ccn(CC(=O)NC(N)=O)c2ccccc12`, the inhibition was 12.8%.
On to `CCOc1ccc(N=C2NC(=O)S/C2=C\c2ccc(O)cc2)cc1`, for which the inhibition is 41.5% (active).
Then `CCOC(=O)c1c(-c2ccccc2)csc1NC(=S)NC(=O)c1ccccc1`, with 15.1%; and `CCC(=O)NNc1cc(=O)c2c(=O)n(C)c(=O)n(C)c2[nH]1`, with 0%.
The same measure for `CSc1ccc(-c2c(C#N)c(N)nc3c2c(C)nn3-c2ccccc2)cc1`: 2.79%; for `COc1ccc(CCN(C(=O)COc2ccccc2)c2nc(-c3ccccc3)cs2)cc1OC`: 4.48%.
The same measure for `COc1ccc(NC(=O)C(NC(C)=O)C(=O)NCc2ccccc2Cl)cc1` (stereo unspecified): 14%; for `C#CCNc1nc(C(C)C)nc2c1nnn2Cc1ccccc1F`: 22.2%.
In the case of `Cc1cc(N)n2nc(-c3ccc(C(C)(C)C)cc3)cc2n1`, the inhibition is 31% (active).
In the case of `COC(=O)c1sc2ncccc2c1OCc1ccc(Cl)cc1Cl`, the inhibition is 11.1%.
Then `CC(C)(C)c1nc(NCC2CCCO2)c2nnn(Cc3ccccc3)c2n1` (stereo unspecified), with 12.5%.
Then `Cc1c(NC(=O)c2cc(-c3ccc(Cl)s3)nc3ccccc23)c(=O)n(-c2ccccc2)n1C`, with 44.6% (active); and `COc1cc(OC)c(-n2c(C)cc(C=O)c2C)cc1Cl`, with 20.4%; and `O=C(NNC(=O)c1cccnc1)Nc1ccccc1`, with 8.65%.
As for `O=C(CSc1nnc(Cc2ccccc2)n1-c1ccccc1)N1CCOCC1`, the inhibition was -1.82%.
Take `CC1CCc2c(sc(NC(=O)c3ccc(Cn4cc(Br)cn4)o3)c2C(N)=O)C1` (stereo unspecified): the inhibition is 10.8%.
The same measure for `CCN(c1ccccc1)S(=O)(=O)c1ccc(NC(=O)C(C)(C)C)cc1`: 28.9%; for `O=C(Nc1cc(-c2nn(CC(=O)N3CCCCC3)c(=O)c3ccccc23)ccc1N1CCOCC1)c1ccc(Cl)cc1`: 0.85%; for `COc1ccc(-c2cc(C(=O)n3cnc4ccccc43)c3ccccc3n2)cc1`: 15.1%.
Take `Cc1ccc(C(=O)Nc2c(C#N)c(C)c(C)n2Cc2ccccc2)cc1`: the inhibition is 17.1%.
Then `CCOc1ccccc1Oc1cn[nH]c1-c1ccc(OC)cc1O`, with 52.3% (active).
The same measure for `CCCCNCc1ccc(SC)cc1`: 3.73%; for `CC(CC(=O)Nc1cc(C(F)(F)F)ccc1Cl)c1ccccc1` (stereo unspecified): 16%; for `Cc1ccccc1-c1nc(CS(=O)(=O)CC(=O)N2CCc3ccccc3C2)c(C)o1`: 30.9% (active).
Then `O=C(NC1CC1)c1ccc2c(c1)NC(=O)c1ccccc1S2`, with -5.47%; and `O=S(=O)(N/N=C\c1cccn1-c1ccccc1)c1ccc2ccccc2c1`, with 16.6%.
As for `Cc1cccc(C(=O)Nc2ccc(C(=O)/C=C/c3cccs3)cc2)c1`, the inhibition is 3.4%.
Then `CCCOc1ccccc1C1CC(=O)Nc2cc3c(cc21)OCO3` (stereo unspecified), with 34.1% (active); and `COc1ccc(Nc2nc(-c3ccccc3)cs2)cc1`, with 6.6%.
Then `Cc1cccc(C)c1-n1c(C)cc(/C=C2\C(=O)NN(c3ccccc3)C2=O)c1C`, with 20.6%.
The same measure for `CCn1c2ccccc2c2cc(NC(=O)C/C(C)=N/NC(=O)c3ccccc3N)ccc21`: -1.98%; for `O=C1c2cccc3cccc(c23)N1CN1CCN(c2ccccn2)CC1`: 32.2% (active).
Consider `O=C(CCCOc1ccccc1)NCc1ccco1`, for which the inhibition is 3.25%.
The same measure for `O=C(NC1CCCCC1)C1CCCN(S(=O)(=O)c2cccs2)C1` (stereo unspecified): -12.5%; for `N#C/C(=C1/CCCN1)c1ccccn1`: 3.25%; for `CNC(=O)c1csc(-c2ccccc2)n1`: -5.25%.
The same measure for `COCCOC(=O)C1=C(C)NC(=O)CC1c1cc2c(cc1Br)OCO2` (stereo unspecified): -3.67%; for `CCOC(=O)CSC1=C(C#N)C(c2ccco2)C(C(=O)OCc2ccccc2)=C(C)N1` (stereo unspecified): 24.9%; for `O=C(CNS(=O)(=O)c1ccc(Br)s1)N1CCN(C(=O)c2ccco2)CC1`: -3.81%.
Turning to `COc1ccc(C(F)(F)F)cc1N/C=C\c1nnnn1-c1ccc(C)cc1`, the inhibition was 0.15%.
Then `Cn1cc(S(=O)(=O)N2CCN(c3ccc(F)cc3)CC2)c(=O)n(C)c1=O`, with 3.87%; and `Cc1ccc(Oc2ccc3c(c2)C(=O)N(c2cccc4cccnc24)C3=O)cc1`, with 9.43%; and `Cc1ccc2cc(CCNC(=O)c3c(-c4ccccc4Cl)noc3C)c(=O)[nH]c2c1`, with 9.09%.
